Test results reported in the OligoGym collection.

target: CSGALNACT1; test: pooled miR-30 sensor sort-seq; sequence = guide strand; conditions: shRNA
Also: reference of the scale not given here.

Row | Sequence | sensor-assay potency score (higher = more potent)
1 | TTAGCTGTGCAATACCACCTTC | -0.0505
2 | ATATTGATGAAGTCTGACCGAT | -0.598
3 | TATCTCGTGCCTGAACACCAGC | -0.848
4 | TTGGACTGCATGCACATCTTGT | -0.464
5 | TAATTCAGTTACTTCCACCTGG | 0.629
6 | TTAAACAATGAGTTTACTGTGA | -0.267
7 | TTGCTGTGGAGATACTTGCGAT | -1.14
8 | TTGATGTCCAGATCAAACCCAC | -0.21
9 | TTAAATTTCATAAACTACCAGT | -0.16

target: CSTF3; test: as above; conditions: shRNA

Row | Sequence | sensor-assay potency score (higher = more potent)
10 | TGAACTTGTATCTATCTACTAG | -0.0129
11 | TTCTTCTTCAATAAAGTGCTTA | -0.0244
12 | TACTTGTTATAGTCTCTCCAGA | -0.878
13 | TTATTCTTTGATTTTCTGCATA | -0.891
14 | TAGAGCATAGGTCTGTTCCGTA | 0.181
15 | TTGTTTTTTCTCAAGAACCATG | -1.15
16 | TTGGTATCTTGCATCTTCGGAA | -0.546
17 | TTTTCTATCCACTTCATCTTTC | -0.135
18 | TTCTGGTATCTTCTCTTGCTTT | -0.975
19 | TTTCTTTGTAACTTGGTAGTTT | -0.139
20 | TAAATCAATGTGCAAAACCTTC | -1.01
21 | TTCCATTCCAATTTTATCCAGT | -0.0677
22 | TTTGTCTATAGGTTGATTCTGT | -0.133
23 | TTGAATGCTGTAAACCGTCTTT | -0.262
24 | TTTGTTTCCAAGAACCTTGTAA | 0.432
25 | TTTGGTATCTTGCATCTTCGGA | -0.026
26 | TAGCTGCTAGCTTAGCACGGGA | -0.406
27 | TTTGCTTAGAGCATAGGTCTGT | 0.755
28 | TTCATCTGAATCCTCGTTGGGC | 0.448
29 | TACTGCATTACTTTCCACGGGG | 0.0681
30 | TCGGATTAACACAACCTCGTTG | -0.511
31 | TATAGAAGGAGCTACAACTGGG | 0.225
32 | TTGATCATCGGATTAACACAAC | -0.951
33 | TTTAGCTAAATGAATATTGATA | -0.643

target: CT47A1; test: as above; conditions: shRNA

Row | Sequence | sensor-assay potency score (higher = more potent)
34 | TATGAGGATGTGGTCGTTGTGA | -0.634
35 | TCACCTTGTTTTCTGCATCCTT | 0.106
36 | TGCATCCTTCTCTTTTTCTTGT | -0.624
37 | TCTGCGTCTGGTTCCTCTGTGG | -0.289
38 | TGTTTTCTGCATCCTTCTCTTT | -1.05
39 | TTGTTCTTTCTCTTCCTCGCCT | 0.277
